Source: PubChem BioAssay
This is a sample that favours compounds with a hit; in the whole collection about 8% have one here.
HT1080 IDH1KD tx = HT-1080 IDH1 knockdown cell toxicity (counter line) | HT-1080 IDH1 knockdown viability, ATP luminescence, 48 h | Potency, µM (doses to about 46.1 µM), usual class: cytotoxic | 2% of 360,000 active
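Cytotoxicity counter-line: IDH1KD HT-1080, 48 h, CellTiter-Glo. Curves classed by r2, magnitude and activity.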
KB-V1 MDR tox = kills drug-selected multidrug resistant KB-V1 cells; KB-V1 MDR cells viability, CellTiter-Glo, 72 h; Potency, µM (doses to about 46.1 µM), usual class: cytotoxic; 3.4% of 400,000 active; AID 1347076; note: nearly all actives have a fitted effect of over 60% in size
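Luminescent ATP read-out (CellTiter-Glo, 10 min) measures survival of drug-selected KB-V1 MDR cells after 72 h, 37 degrees C compound exposure. Medium: phenol-red-free DMEM, 10% FBS. Values from fitted concentration-response curves.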
SW480 rereplic = induces DNA re-replication in SW480 colon adenocarcinoma cells | SW480 DNA re-replication, Hoechst DNA content imaging, 48 h | Potency, µM (doses to about 46.1 µM), most hits filed as activators | 1.8% of 340,000 active | AID 624297; note: nearly all actives have a fitted effect of over 55% in size
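Compounds, transferred as 23 nL by pin tool, were incubated with cells for 48 hr; DNA content per nucleus was then quantified by Hoechst staining and fluorescence plate imaging.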
KB-3-1 cytotox = KB-3-1 parental cell cytotoxicity | KB-3-1 viability, CellTiter-Glo ATP luminescence, 72 h | Potency, µM (top dose mostly 46.1 µM), usual class: cytotoxic | 1.4% of 400,000 active | AID 1347075; note: nearly all actives have a fitted effect of over 60% in size
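Parental KB-3-1 viability, qHTS format: 72 h compound exposure, 37 °C; CellTiter-Glo; media-only wells and DMSO plates as controls; concentration-effect fits on corrected data.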
MCF10A rereplic = inducers of DNA re-replication in MCF 10A breast cells; MCF 10A DNA re-replication, Hoechst nuclear intensity, 48 h; Potency, µM (titrated, usually from 46.1 µM), most hits filed as activators; 2.9% of 350,000 active; note: nearly all actives have a fitted effect of over 50% in size
HT1080NT lethal = kills 2HG-producing HT-1080-NT fibrosarcoma cells | HT-1080-NT fibrosarcoma viability, CellTiter-Glo ATP luminescence, 48 h | Potency, µM (doses to about 46.1 µM), hits mostly cytotoxic | 1.6% of 360,000 active | AID 686970;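 note: NT is the 2HG producing partner of a matched IDH1 knockdown line; nearly all actives have a fitted effect of over 55% in size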
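Viability of the 2HG-overproducing fibrosarcoma line after 48 hours of compound exposure at 37 degrees C was determined by luminescence with CellTiter-Glo, and concentration-effect curves were then fitted and categorized.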
Numbers stand for hits; - = inactive; ? = inconclusive; . = no result given; [ ] = remark or other dose. Calls come from the whole dose curve; as a rule, active = well fitted curve in the direction sought with a large enough effect; inconclusive = small, poorly fitted or top-dose-only effect, or another doubt; inactive = no such curve, though single readings can be large; an effect the other way counts as inactive or inconclusive.

SMILES	HT1080 IDH1KD tx	KB-V1 MDR tox	SW480 rereplic	KB-3-1 cytotox	MCF10A rereplic	HT1080NT lethal
O=C(NC(CC(=O)N1CCN(c2ccccc2O)CC1)c1ccccc1)c1ccccc1Cl (stereo not given)	-	5.8µM	-	-	-	-
COc1ccccc1-n1c2nc3ccccc3nc2c2c(=O)n(-c3cc(C)cc(C)c3)cnc21	-	?	?	-	23.1µM	-
CCC(COC(=O)Nc1cccc(C)c1C)NC(=O)OCC(C)C (stereo not given)	-	9.2µM	-	-	-	-
Cc1ccc(C)c(S(=O)(=O)N2CCN(C(=O)CCNS(=O)(=O)c3ccccc3)CC2)c1	-	?	-	-	-	-
Cc1oc2ncn(CC(C)C)c(=O)c2c1C(=O)NC(C)c1ccccc1 (stereo not given)	.	?	.	-	.	.
CCCC1S/C(=N/N=C/c2ccc(C)cc2)N(Cc2ccc(OC)cc2)C1=O (stereo not given)	-	13µM	-	?	-	-
S=C(NCCc1cnc[nH]1)NC1CCCC1	-	-	-	-	-	-
C[C@@H](C(=O)Nc1ccc(OC(F)F)c(Cl)c1)N1C(=O)C2CC=CCC2C1=O (stereo not given in full)	-	-	-	-	-	-
O=C(Nc1ccc(C(O)(C(F)(F)F)C(F)(F)F)cc1)c1ccc(Cl)c([N+](=O)[O-])c1	23.1µM	?	-	?	?	?
COc1ccc(C2CC(c3ccccc3)=NN2c2ccc(S(N)(=O)=O)cc2)cc1OC (stereo not given)	?	-	23µM	-	16µM	?
Cn1c(=N)c(S(=O)(=O)c2ccc(F)cc2)cc2c(=O)n3ccccc3nc21	-	-	?	-	-	-
Cc1ccc(CSCCNC(=O)c2cccc([N+](=O)[O-])c2)cc1	-	18µM	-	-	-	-
Cc1cccc(N(CC(O)CON=C2c3ccccc3-c3ccccc32)S(C)(=O)=O)c1 (stereo not given)	?	-	?	-	16µM	?
COc1ccc(-c2cn3nc(N4CCC(C(=O)Nc5ccc(C)cc5)CC4)sc3n2)cc1	.	-	.	-	.	.
Cc1cc([N+](=O)[O-])ccc1NC(=O)CSc1nccn1C	.	-	.	-	.	.
Cc1cc(C(=O)Nc2c(C)nn(Cc3ccc(F)cc3)c2C)on1	-	-	-	-	-	-
Cc1ccc(-n2nc3c(=O)n(CC(=O)c4ccc(F)cc4)nc(C)c3c2C)cc1	-	2.9µM	-	-	?	-
CCO[C@@H]1OC(C(=O)NCc2nc3ccccc3[nH]2)=C[C@H](C2CC2)[C@H]1CCCO	?	-	?	5.17µM	?	18.4µM
COc1cc(CN2c3ccc(Br)cc3C(=O)CS2(=O)=O)cc(OC)c1	.	-	.	-	.	.
CCn1c(SCC(=O)NCc2ccco2)nnc1-c1ccc(N(C)C)cc1	.	-	.	-	.	.
N=c1c(S(=O)(=O)c2ccccc2)cc2c(=O)n3ccccc3nc2n1CCCN1CCOCC1	-	-	?	-	-	-
O=C(O)c1cc(N/N=C/C=C/c2ccccc2)ccc1Cl	-	-	-	-	21µM	-
Cc1ccc2[nH]c(C(=O)N/N=C/c3ccccc3C(=O)O)c(-c3ccccc3)c2c1	-	-	?	-	?	?
COc1ccc(-c2nn(-c3ccccc3)cc2/C=C/C(=O)OCC(=O)Nc2ccc(C#N)cc2)cc1	-	9.2µM	-	-	-	-
CNCc1ccccc1Sc1ccc(O)c(O)c1	?	23µM	?	-	?	-
CC(Sc1nccn1C)C(=O)Nc1ccccc1 (stereo not given)	-	-	?	-	-	-
Clc1ccc2nc(N3CCNCC3)nc(-c3ccccc3)c2c1	-	18.4µM	11.2µM	?	?	-
COc1ccc(NC(=O)c2ccccc2SC)cc1OC	-	-	-	-	-	-
CC(C)(C)CC(C)(C)c1ccc(O)c(-n2nc3ccccc3n2)c1	.	.	-	.	26.6µM	.
COc1ccc(-c2cc(C(F)(F)F)nc(SCC(=O)N3CCCCC3)n2)cc1	.	-	.	-	.	.
